We go through 6 molecules from PubChem BioAssay (NCATS).

Experiment [1] concerns the target Lysosomal acid glucosylceramidase (Homo sapiens) (UniProt P04062). The experiment in a line: Glucocerebrosidase-p2 (AID 348; in the data active = potency below about 10 µM; note: potency is the fitted concentration of half-maximal effect). The following applies: purified GBA, blue fluorogenic substrate, 40 min. The method in brief:
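Compounds titrated from 0.6 nM upwards against 0.2 nM enzyme in pH 5.9 citric acid/KH2PO4, taurocholate, tween-20; blue fluorogenic substrate 80 uM, 40 min room temperature, stopped and read Ex 365/Em 440 for AC50.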

A short description of experiment [2]: AP1 Signaling Pathway (AID 357; active = well fitted curve in either direction with a large enough effect, not every such curve was filed as active;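 note: ME-180 reporter cells stimulated with EGF at its EC50 level; % is set by controls: 0 for no effect and ±100 for the full control effect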). To be noted: ME-180 AP-1-bla reporter, EGF-induced, beta-lactamase ratio, 5 h; at 7.69 µM (top of the series) unless noted. The method in brief:
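Cells are seeded overnight, exposed to compound titrations and an EC50 level of EGF for 5 hours at 37 °C, then loaded with CCF4 dye for 2.5 hours. Beta-lactamase activity under the AP-1 element is read as a blue/green ratio.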

Experiment [3] addresses Cytochrome P450 1A2 (Homo sapiens) (UniProt P05177). Description: p450-cyp1a2 (AID 410; calls by dose curve; note: potency is the fitted concentration of half-maximal effect). The following applies: recombinant CYP1A2, luciferin-ME demethylation, luminescence; series mostly up to 57 µM. The method in brief: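 20nM CYP1A2 with 100uM Luciferin-ME (at Km) in 100mM KPO4; compound preincubated 10 min, NADPH regeneration added, 60 min at room temperature. Luciferin quantified by luminescence after detection reagent; normalized to 57 uM furafylline.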

Experiment [4] can be described thus: NFAT Signaling Pathway (AID 444; active = well fitted curve in either direction with a large enough effect, not every such curve was filed as active;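 note: carbachol stimulus at about its EC50 of 1 µM final; % is set by controls: 0 for no effect and ±100 for the full control effect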). The following applies: Jurkat NFAT-bla M1, carbachol, beta-lactamase ratio, 5 h; at 7.69 µM (top of the series) unless noted. The method in brief: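 Jurkat cells carrying an NFAT-driven β-lactamase reporter and co-transfected muscarinic M1 receptor were treated with compound plus carbachol (1 uM final, an EC50 level) for 5 h at 37 °C. CCF4 loading followed for 1 h at RT; 460/530 nm ratio gave %activity.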

Experiment [5] can be described thus: Stat Signaling Pathway (AID 446; active = well fitted curve in either direction with a large enough effect, not every such curve was filed as active;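 note: ME-180 cervical cancer cells given 40 pM IL-6 alongside compound; SIE-controlled beta-lactamase reporter measured as 460/530 nm FRET emission ratio; % is set by controls: 0 for no effect and ±100 for the full control effect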). The following applies: ME-180 SIE beta-lactamase reporter, IL-6 stimulated, 5 h; at 7.69 µM (top of the series) unless noted. The method in brief:
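Reporter line: ME-180 cervical carcinoma, SIE-beta-lactamase. Treatment: compound with 40 pM IL-6, 5 hrs, 37 C, in low-serum OPTI-MEM with 10 mM HEPES pH 7.3. Detection: 460/530 nm fluorescence.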

The target of experiment [6] is Glucocorticoid receptor (Homo sapiens) (UniProt P04150). The experiment in a line: GR-GFP Redistribution (AID 450;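 active = compounds whose dose series gives a full or clear partial fitted curve of increased nuclear translocation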; note: potency is the fitted concentration of half-maximal effect). To be noted: U2OS GR-GFP nuclear translocation, laser cytometry, 2 h.
Glucocorticoid receptor (Homo sapiens), sequence (P04150 whole entry, looked up, the tested form may be a part): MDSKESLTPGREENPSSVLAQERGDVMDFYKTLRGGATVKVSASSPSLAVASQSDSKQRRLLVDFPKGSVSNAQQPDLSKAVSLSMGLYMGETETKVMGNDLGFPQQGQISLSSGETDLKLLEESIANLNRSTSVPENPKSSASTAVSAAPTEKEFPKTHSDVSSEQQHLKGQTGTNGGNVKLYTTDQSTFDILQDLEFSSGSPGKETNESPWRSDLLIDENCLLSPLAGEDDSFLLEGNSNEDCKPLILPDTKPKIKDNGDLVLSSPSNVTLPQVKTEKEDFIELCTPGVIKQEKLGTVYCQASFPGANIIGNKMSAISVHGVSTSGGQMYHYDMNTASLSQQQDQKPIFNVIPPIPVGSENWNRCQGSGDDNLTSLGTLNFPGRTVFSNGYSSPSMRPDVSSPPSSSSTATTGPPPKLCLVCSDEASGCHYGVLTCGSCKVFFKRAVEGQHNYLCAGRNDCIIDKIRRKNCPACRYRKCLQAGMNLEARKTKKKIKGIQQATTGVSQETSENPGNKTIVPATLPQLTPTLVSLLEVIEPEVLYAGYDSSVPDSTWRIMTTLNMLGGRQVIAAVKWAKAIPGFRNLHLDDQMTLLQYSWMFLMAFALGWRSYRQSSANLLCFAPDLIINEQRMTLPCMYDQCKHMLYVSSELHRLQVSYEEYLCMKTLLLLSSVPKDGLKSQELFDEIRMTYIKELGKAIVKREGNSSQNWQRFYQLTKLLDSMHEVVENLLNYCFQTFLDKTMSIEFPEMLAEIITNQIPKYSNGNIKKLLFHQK
The target is the same in experiment [7]. Description: GR-EFC Redistribution (AID 451; calls by dose curve; note: potency is the fitted concentration of half-maximal effect). To be noted: CHO-K1 GR-EFC translocation, beta-gal luminescence, 2 h. The method in brief: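 CHO-K1 cells stably expressing nuclear-localized β-gal enzyme acceptor and GR fused C-terminally to the enzyme donor fragment; ligand-driven nuclear translocation restores β-gal by complementation. Compounds titrated up to 46 uM final, 2 h at 37 °C; luminescence read.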

The target of experiment [8] is Mitogen-activated protein kinase 10 (Mus musculus) (UniProt Q61831). Description: JNK3 AlphaScreen Assay (AID 530; active = well fitted curve in either direction with a large enough effect, not every such curve was filed as active;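 note: kinase came from lysate of stimulated human HepG2 cells; signal reports phosphorylation of biotinylated GST-cJun 1-79 at Ser73 with 10 µM ATP; % is set by controls: 0 for no effect and ±100 for the full control effect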). To be noted: JNK3 lysate, c-Jun phosphorylation; series mostly up to 57.1 µM. The method in brief: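 Inhibitors reduce antibody binding to phosphorylated biotin-cJun, lowering AlphaScreen luminescence. Lysates from HepG2 cells pre-activated by IL-1beta plus TNF-alpha supplied JNK3; compounds were titrated.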
On the technique in general: Bead proximity is the source of the signal in Alpha formats.

Experiment [9] deals with 3',5'-cyclic-AMP phosphodiesterase 4B (Homo sapiens) (UniProt Q07343). Description: qHTS Assay for Inhibitors of PDE-IV (AID 607; active = well fitted activation curve with a large enough effect in the main read-out, with a control signal flat, not every such curve was filed as active; note: % of control where 0% means no effect). The following applies: HEK293 ACTOne CNG channel cells, membrane potential fluorescence; series mostly up to 22.9 µM. The method in brief:
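Cell-based read-out of cAMP via a modified cyclic nucleotide-gated channel and membrane potential dye (535/590 nm) in HEK293 cells expressing PDE4 endogenously. Compounds tested up to 22.9 uM final; 100 uM RO 20-1724 reference.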
(qHTS replaces the single test concentration by a dilution series.)

The target of experiment [10] is Cytochrome P450 3A4 (Homo sapiens) (UniProt P08684). Description: qHTS Assay for Inhibitors and Substrates of Cytochrome P450 3A4 (AID 884). Note: potency is the fitted concentration of half-maximal effect; nearly all actives have a fitted effect of over 50% in size. To be noted: recombinant CYP3A4, Luciferin-PPXE luminescence; series mostly up to 57.1 µM. The method in brief: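 20 nM human CYP3A4 with 25 uM Luciferin-PPXE (at KM) in 200 mM KPO4, preincubated 10 min with compound; NADPH regeneration started a 60 min RT reaction. Luciferin detected by luminescence, normalized to 57 uM ketoconazole as full inhibition.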
Cytochrome P450 3A4 (Homo sapiens), sequence (P08684 whole entry, looked up): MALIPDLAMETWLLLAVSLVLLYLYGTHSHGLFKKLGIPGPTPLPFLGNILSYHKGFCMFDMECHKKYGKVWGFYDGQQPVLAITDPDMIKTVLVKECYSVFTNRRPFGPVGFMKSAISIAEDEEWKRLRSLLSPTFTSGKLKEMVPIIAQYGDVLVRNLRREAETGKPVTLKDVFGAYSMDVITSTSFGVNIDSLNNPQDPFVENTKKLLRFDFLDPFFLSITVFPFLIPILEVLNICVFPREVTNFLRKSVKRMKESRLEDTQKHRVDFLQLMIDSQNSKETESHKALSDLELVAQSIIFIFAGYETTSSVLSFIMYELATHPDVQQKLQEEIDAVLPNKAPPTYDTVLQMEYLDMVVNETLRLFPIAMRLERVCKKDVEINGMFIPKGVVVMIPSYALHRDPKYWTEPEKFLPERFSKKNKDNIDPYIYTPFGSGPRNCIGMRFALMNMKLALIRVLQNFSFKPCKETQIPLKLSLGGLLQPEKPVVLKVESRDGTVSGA

For experiment [11] the target is unchanged. The experiment in a line: qHTS Assay for Activators of Cytochrome P450 3A4 (AID 885). Note: nearly all actives have a fitted effect of over 65% in size. To be noted: recombinant CYP3A4, Luciferin-PPXE luminescence, 60 min; series mostly up to 57.1 µM. The method in brief: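 Signal was normalized against complete inhibition by 57 uM ketoconazole. The reaction used 20nM CYP3A4 with 25uM Luciferin-PPXE, 10-min compound preincubation and a 60-min NADPH-supported step at RT.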

Experiment [12] addresses Dual specificity protein kinase CLK4 (Homo sapiens) (UniProt Q9HAZ1). Description: qHTS Assay for Inhibitors of CDC-like Kinase 4 (Kinase-Glo Assay) (AID 1770). Note: nearly all actives have a fitted effect of over 65% in size. Note: potency is the fitted concentration of half-maximal effect. The following applies: recombinant Clk4, Kinase-Glo ATP depletion luminescence; series mostly up to 66.7 µM. The method in brief: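 Clk4 25 nM, RS peptide 100 uM, ATP 1 uM, pH 7.5 Tris, 10 mM MgCl2, 2.5 mM DTT; 4.5 h RT; ATP depletion read by Kinase-Glo luminescence.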

Experiment [13] has the same target. The experiment in a line: qHTS Assay for Inhibitors of CDC-like Kinase 4 (ADP-Glo Assay) (AID 1771). Note: nearly all actives have a fitted effect of over 70% in size. Note: potency is the fitted concentration of half-maximal effect. The following applies: recombinant CLK4, ADP-Glo luminescence; series mostly up to 80 µM. The method in brief: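 25 nM Clk4 with 100 uM RS repeat peptide and 1 uM ATP (final) in buffer with 2 mM MgCl2, 0.5 mM EGTA, 2.5 mM DTT, 0.01% Triton X-100; 1 h at room temperature; ADP-Glo luminescence for ADP formed.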

Experiment [14] has the same target. Description: qHTS Assay for Inhibitors of CDC-like Kinase 4 (ADP-FP Assay) (AID 1795). Note: nearly all actives have a fitted effect of over 60% in size. Note: potency is the fitted concentration of half-maximal effect. To be noted: Transcreener ADP fluorescence polarization; series mostly up to 50 µM. The method in brief: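 Kinase activity was followed as ADP output, converted from fluorescence polarization with a calibration curve. Reactions ran one hour at low ATP (1 uM) with RS peptide substrate.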

Experiment [15] has as its target Ubiquitin carboxyl-terminal hydrolase 1 (Homo sapiens) (UniProt O94782). Description: Inhibitors of USP1/UAF1: Pilot qHTS (AID 504865).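 Note: rhodamine fluorescence freed from ubiquitin-rhodamine substrate followed over time; top concentration of the series differs between compounds; % is set by controls: 0 for no effect and ±100 for the full control effect; nearly all actives have a fitted effect of over 35% in size.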 To be noted: purified USP1/UAF1, Ub-rhodamine cleavage fluorescence; series mostly up to 54.9 µM. The method in brief: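 Enzyme-free wells gave the negative control, while test wells held 1nM USP1/UAF1 preincubated with compound for 15 min at room temperature. Ub-Rho at 150nM final started the reaction, and fluorescence at 480/540 nm was recorded kinetically.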

A short description of experiment [16]: Primary qHTS for small molecule stabilizers of the endoplasmic reticulum resident proteome: Secreted ER Calcium Modulated Protein (SERCaMP) assay (AID 1508630). Note: % is set by controls: 0 for no effect and ±100 for the full control effect. The following applies: SH-SY5Y GLuc-SERCaMP (Gaussia luciferase released on ER calcium loss) secretion, thapsigargin, luminescence; series mostly up to 38.4 µM. The method in brief: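 GLuc-SERCaMP-expressing SH-SY5Y cells, pretreated 16 h with compound, are challenged with thapsigargin to empty ER calcium stores; after 4 h, coelenterazine is added directly to the medium and luminescence is imaged.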

Experiment [17] concerns the target Cytochrome P450 2C19 (Homo sapiens) (UniProt P33261). The experiment in a line: qHTS Assay for Inhibitors and Substrates of Cytochrome P450 2C19 (AID 899). Note: potency is the fitted concentration of half-maximal effect; nearly all actives have a fitted effect of over 60% in size. To be noted: recombinant CYP2C19, luciferin-H EGE luminescence; series mostly up to 57.1 µM. The method in brief: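 NADPH-dependent conversion of Luciferin-H EGE (10uM, at KM) by 5nM enzyme in 50mM KPO4, 60 min at 37C following 10 min compound preincubation. Stopped with luciferin detection buffer; luminescence read after 20 min.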

The structures appear in SMILES notation. Values without a mark were called inactive. Inconclusive results are not listed. Activity calls are given as the source filed them. Unless noted, calls come from the whole dose curve; as a rule, active = well fitted curve in the direction sought with a large enough effect; inconclusive = small, poorly fitted or top-dose-only effect, or another doubt; inactive = no such curve, though single readings can be large; an effect the other way counts as inactive or inconclusive.

Lysosomal acid glucosylceramidase (Homo sapiens), sequence (P04062 whole entry, looked up): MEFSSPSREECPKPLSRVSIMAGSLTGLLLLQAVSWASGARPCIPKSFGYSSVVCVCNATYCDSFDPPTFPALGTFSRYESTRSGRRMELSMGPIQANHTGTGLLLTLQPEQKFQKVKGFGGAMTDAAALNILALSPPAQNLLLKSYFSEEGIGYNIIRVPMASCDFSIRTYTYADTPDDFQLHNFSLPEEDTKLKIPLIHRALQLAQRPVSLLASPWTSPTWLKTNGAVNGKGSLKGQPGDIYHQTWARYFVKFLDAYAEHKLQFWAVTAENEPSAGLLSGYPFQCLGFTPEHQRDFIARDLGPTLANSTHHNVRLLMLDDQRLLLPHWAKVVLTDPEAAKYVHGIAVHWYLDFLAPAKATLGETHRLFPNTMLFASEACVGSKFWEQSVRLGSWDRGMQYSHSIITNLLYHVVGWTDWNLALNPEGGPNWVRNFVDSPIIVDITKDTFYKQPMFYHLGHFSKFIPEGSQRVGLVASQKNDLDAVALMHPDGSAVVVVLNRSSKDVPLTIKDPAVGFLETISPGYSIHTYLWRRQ
Dual specificity protein kinase CLK4 (Homo sapiens), sequence (Q9HAZ1 whole entry, looked up): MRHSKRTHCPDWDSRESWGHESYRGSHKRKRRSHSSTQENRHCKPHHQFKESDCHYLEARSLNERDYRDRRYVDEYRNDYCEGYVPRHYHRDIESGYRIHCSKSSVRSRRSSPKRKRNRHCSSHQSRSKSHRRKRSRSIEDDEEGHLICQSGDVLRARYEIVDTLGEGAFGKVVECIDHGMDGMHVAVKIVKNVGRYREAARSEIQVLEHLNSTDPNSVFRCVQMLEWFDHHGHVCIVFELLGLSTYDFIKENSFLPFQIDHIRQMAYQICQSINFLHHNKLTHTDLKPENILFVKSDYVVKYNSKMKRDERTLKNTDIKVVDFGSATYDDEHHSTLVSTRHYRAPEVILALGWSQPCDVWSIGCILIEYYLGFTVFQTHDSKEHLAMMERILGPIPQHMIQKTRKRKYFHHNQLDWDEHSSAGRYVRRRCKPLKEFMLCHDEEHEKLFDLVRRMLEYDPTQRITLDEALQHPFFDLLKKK
3',5'-cyclic-AMP phosphodiesterase 4B (Homo sapiens), sequence (Q07343 whole entry, looked up): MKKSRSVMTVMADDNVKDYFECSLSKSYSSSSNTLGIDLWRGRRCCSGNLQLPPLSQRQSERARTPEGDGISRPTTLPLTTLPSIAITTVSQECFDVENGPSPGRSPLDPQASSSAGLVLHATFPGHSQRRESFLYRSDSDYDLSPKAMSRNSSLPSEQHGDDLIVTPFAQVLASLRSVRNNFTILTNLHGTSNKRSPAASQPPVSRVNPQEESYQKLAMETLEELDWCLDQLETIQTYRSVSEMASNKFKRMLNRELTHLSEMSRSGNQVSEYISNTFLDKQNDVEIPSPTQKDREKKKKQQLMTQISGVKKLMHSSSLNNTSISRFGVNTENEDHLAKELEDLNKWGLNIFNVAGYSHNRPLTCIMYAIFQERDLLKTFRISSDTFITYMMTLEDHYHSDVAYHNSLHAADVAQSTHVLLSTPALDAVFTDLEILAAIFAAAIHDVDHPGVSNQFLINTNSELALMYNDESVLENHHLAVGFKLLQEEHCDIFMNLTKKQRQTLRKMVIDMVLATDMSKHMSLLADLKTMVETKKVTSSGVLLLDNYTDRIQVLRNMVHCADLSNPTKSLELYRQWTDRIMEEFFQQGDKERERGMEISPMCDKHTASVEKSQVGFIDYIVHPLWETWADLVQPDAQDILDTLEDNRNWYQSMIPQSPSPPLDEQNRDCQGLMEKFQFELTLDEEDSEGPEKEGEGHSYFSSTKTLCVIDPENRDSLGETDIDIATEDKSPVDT
Ubiquitin carboxyl-terminal hydrolase 1 (Homo sapiens), sequence (O94782 whole entry, looked up): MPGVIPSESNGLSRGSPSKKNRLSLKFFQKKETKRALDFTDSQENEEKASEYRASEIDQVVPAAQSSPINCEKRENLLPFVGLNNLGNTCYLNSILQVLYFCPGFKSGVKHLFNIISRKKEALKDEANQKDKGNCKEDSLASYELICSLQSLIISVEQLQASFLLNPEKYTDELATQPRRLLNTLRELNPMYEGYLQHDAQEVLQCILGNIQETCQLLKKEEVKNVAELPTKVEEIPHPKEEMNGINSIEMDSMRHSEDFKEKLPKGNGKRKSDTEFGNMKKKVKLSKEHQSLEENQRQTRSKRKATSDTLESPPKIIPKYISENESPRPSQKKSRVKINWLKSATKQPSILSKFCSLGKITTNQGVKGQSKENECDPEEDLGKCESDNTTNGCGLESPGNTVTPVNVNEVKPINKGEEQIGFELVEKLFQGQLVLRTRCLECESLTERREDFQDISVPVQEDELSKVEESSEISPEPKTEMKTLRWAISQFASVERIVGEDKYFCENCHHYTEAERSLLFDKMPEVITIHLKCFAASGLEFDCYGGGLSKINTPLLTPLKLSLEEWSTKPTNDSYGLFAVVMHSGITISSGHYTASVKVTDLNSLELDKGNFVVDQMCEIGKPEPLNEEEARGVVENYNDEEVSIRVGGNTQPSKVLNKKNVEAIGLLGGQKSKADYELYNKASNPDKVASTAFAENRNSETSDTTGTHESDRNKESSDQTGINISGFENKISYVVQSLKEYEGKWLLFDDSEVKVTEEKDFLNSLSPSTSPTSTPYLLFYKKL
Cytochrome P450 1A2 (Homo sapiens), sequence (P05177 whole entry, looked up): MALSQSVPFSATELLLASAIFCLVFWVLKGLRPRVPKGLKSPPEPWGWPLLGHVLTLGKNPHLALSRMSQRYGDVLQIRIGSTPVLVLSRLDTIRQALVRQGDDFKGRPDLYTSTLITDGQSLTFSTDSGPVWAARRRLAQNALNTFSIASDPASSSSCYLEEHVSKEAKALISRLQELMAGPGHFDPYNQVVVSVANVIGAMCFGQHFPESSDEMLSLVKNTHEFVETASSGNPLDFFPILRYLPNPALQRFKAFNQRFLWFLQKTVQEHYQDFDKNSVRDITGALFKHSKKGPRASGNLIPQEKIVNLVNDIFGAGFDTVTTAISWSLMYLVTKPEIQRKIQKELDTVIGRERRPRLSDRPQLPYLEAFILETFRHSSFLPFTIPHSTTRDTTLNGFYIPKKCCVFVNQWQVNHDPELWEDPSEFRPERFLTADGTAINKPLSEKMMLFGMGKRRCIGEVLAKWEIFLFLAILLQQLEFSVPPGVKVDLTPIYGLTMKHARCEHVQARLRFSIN
Cytochrome P450 2C19 (Homo sapiens), sequence (P33261 whole entry, looked up): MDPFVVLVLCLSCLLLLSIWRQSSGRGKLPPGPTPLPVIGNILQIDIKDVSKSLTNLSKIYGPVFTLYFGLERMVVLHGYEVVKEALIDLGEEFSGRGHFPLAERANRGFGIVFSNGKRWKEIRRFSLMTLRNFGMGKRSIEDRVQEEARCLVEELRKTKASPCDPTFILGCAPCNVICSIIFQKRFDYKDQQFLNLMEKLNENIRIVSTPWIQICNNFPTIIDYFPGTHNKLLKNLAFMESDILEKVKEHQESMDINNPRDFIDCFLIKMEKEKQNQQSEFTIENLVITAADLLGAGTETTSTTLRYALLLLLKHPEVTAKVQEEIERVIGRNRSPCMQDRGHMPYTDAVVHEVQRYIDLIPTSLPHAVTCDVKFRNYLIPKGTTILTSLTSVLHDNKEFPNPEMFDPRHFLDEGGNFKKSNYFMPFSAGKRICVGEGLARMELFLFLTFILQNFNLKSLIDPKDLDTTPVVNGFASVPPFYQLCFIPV

In the case of `COc1ccc(CNc2ncncc2-c2c(C)noc2C)c(OC)c1`, the Potency was more than 11.4 µM in experiment [1]; 25.1 µM (active) in experiment [3]; more than 46 µM in [6]; more than 46 µM in experiment [7]; 1.26 µM (active) in experiment [10]. For the same molecule, the results for the activity change, negative = inhibition in experiment [2] and in experiment [4] were -10.6% and 9.48%, respectively. Moreover, in experiment [5], the activity, negative = inhibition is 2.92%. Further, the Potency entry in experiment [8], in [9], in experiment [11], in experiment [12], in experiment [13] and in experiment [14] was “inactive” in each case. Moreover, the Potency result in [15] is “inactive”. For the same molecule, the result in [16] was inactive.
Turning to `CN1CCN(c2ncncc2-c2cccnc2)CC1`, the Potency is more than 11.4 µM in experiment [1], 25.1 µM (active) in experiment [3], more than 46 µM in [6] and more than 46 µM in experiment [7]. In addition, the figures for the activity change, negative = inhibition in experiment [2] and in [4] were 2.82% and -6.42%, respectively. For the same molecule, in experiment [5], the activity, negative = inhibition is -20.2%. The Potency entry in [8], in [9], in experiment [11], in experiment [12], in [13] and in experiment [14] was “inactive” each time. Moreover, the Potency entry in experiment [15] is “inactive”. In experiment [16], the outcome was inactive.
Consider `c1ccc(CNc2ncncc2-c2cccnc2)cc1`, for which the Potency is more than 11.4 µM in experiment [1]; 2.51 µM (active) in [3]; more than 46 µM in experiment [6]; more than 46 µM in [7]; 1.26 µM (active) in [10]. For the same molecule, the results for the activity change, negative = inhibition in [2] and in [4] were 1.26% and -2.51%, respectively. For the same molecule, the activity, negative = inhibition in [5] was -3.91%. Further, the Potency entry in experiment [8], in experiment [9], in experiment [11], in [12], in experiment [13] and in [14] was “inactive” throughout. Moreover, the Potency result in [15] was “inactive”. For the same molecule, the outcome in experiment [16] was inactive.
In the case of `CN(Cc1ccco1)c1cc(-c2cccc(NS(C)(=O)=O)c2)ncn1`, the Potency in [1] is more than 11.4 µM; in experiment [3], 3.98 µM (active); in [6], more than 46 µM; in [7], more than 46 µM; in experiment [12] it was 11.2 µM (active); in experiment [13], 8.91 µM (active). In addition, the activity change, negative = inhibition in experiment [2] was 10.2%; in [4], -5.51%. For the same molecule, in [5], the activity, negative = inhibition was 11.3%. Also, the Potency entry in [8], in experiment [9], in experiment [11], in [14] and in experiment [15] was “inactive” throughout. Further, the result in experiment [16] was inactive.
`COc1ccccc1CNc1ncncc1-c1ccc(C(=O)N(C)C)cc1`: the Potency was more than 11.4 µM in experiment [1]; 12.6 µM (active) in experiment [3]; more than 46 µM in [6]; more than 46 µM in experiment [7]; 2.51 µM (active) in [10]; 12.6 µM (active) in [12]. For the same molecule, the Potency is 14.1 µM (active) in [13] and 12.6 µM (active) in experiment [14]. The activity change, negative = inhibition in [2] was -10.9%; in [4], 1.11%. In addition, the activity, negative = inhibition in [5] is 9.05%. Also, the Potency entry in [8], in [9], in experiment [11] and in experiment [15] was “inactive” in each case. In experiment [16], the result was inactive.
With `FC(F)(F)c1ccccc1-c1cncnc1NCc1cccnc1`, the Potency was more than 11.4 µM in [1]; 20 µM (active) in experiment [3]; more than 46 µM in experiment [6]; more than 46 µM in experiment [7]; 0.631 µM (active) in [10]; 2.51 µM (active) in experiment [17]. Besides, the activity change, negative = inhibition in [2] was -13.4%; in experiment [4], -6.58%. In addition, the activity, negative = inhibition in [5] was -1.05%. Moreover, the Potency entry in experiment [8], in experiment [9], in [11], in [12], in experiment [13] and in experiment [14] was “inactive” in each case. For the same molecule, in [15], the Potency entry was “inactive”. Besides, the result in [16] was inactive.
